Consider 40 sequences from the supplement of paper PMC10681739.
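Further: Full-length recombinant human ETS1 or RUNX1 bound to double-stranded 36-bp genomic probes on microarrays, detected by protein-specific primary antibody and Alexa488 secondary, spot fluorescence as median of four replicate spots.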

Chain of RUNX1 (Q01196 whole entry): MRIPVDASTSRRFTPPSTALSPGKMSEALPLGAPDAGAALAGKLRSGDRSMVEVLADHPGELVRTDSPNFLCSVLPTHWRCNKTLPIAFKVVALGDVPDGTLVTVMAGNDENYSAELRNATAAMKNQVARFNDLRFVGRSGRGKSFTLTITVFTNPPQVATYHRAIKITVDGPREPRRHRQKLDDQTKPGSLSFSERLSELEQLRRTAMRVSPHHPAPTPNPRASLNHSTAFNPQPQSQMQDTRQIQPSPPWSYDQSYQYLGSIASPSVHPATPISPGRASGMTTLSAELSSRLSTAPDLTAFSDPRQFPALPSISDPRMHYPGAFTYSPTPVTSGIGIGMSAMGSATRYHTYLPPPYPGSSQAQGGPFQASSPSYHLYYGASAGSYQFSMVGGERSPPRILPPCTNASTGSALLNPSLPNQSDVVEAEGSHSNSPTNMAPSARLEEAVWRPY

The experiment concerns the target RUNX1 (UniProt Q01196). As to the kind of experiment: RUNX1 binding intensity (PBM fluorescence) in presence of ETS1, normalised to RUNX1-only experiment (arbitrary fluorescence units); higher = stronger binding. The settings on record: RUNX1 concentration 2 nM; ETS1 concentration 25 nM. As for the experimental part: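 Cooperative gcPBM on 36-bp genomic probes with neighbouring ETS1 and RUNX1 sites. Recombinant human RUNX1 (2 nM) was incubated alone or with ETS1 (25 nM) and detected with anti-RUNX1 antibody plus Alexa488 secondary. Values are medians over 4 replicate spots; the RUNX1+ETS1 data were normalised to the RUNX1-only data. The probes sit in constant array flanks that are not printed.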
As for ACAATAACAGGAAGTGGTGGGGACTGCGGTGACCTG, the RUNX1 binding intensity was 3340.

CATGTGCTTCCGGCTTGATCTGTGGTTATTCTGGTT: the RUNX1 binding intensity was 3010.

In the case of ACCAGAACAGGAAATGTTAGTGGTTGAGTTAACGGT, the RUNX1 binding intensity turned out to be 1260.

As for GAGGGCCTGGGAGGAAGTGGGTTTTGCATACAGTCC, the RUNX1 binding intensity came out at 1330.

On to TTCTGCTACATCCTGCCCACTCCCTGTGGCTTCCAC, for which the RUNX1 binding intensity was 3270.

On to CTCCTCCCCCACTTCCTATTTTTACCGCAGTTGCAC, for which the RUNX1 binding intensity worked out at 7610.

In the case of GCCTGCAGCTTCTTCCTGTGGCTTCTGCATCTCAGG, the RUNX1 binding intensity amounted to 1320.

Turning to GAGTCGCTTCCGCTCCCGCCCCGCTCTGTGGCGTAG, the RUNX1 binding intensity worked out at 1980.

For the sequence GGTTCTCTAGGGAGAGGATGTGGGTTTGTCTCTGGG, the RUNX1 binding intensity was determined as 1570.

TCTAAATCACTTCCTGTTACAGAAACCACAGGCCTG: the RUNX1 binding intensity was 4430.

As for TCTCTTCCGTTCTCTGGTAGCTTTGTGGTAGCTTTG, the RUNX1 binding intensity was 2710.

For TCAGGGGTGGGAGGAAGTGGTTAGGATCAGCCTGGG, the RUNX1 binding intensity came out at 2680.

On to CACTTCCGGGTCGTCAGCTCAGTTCTGCGGTTTCTG, for which the RUNX1 binding intensity came to 12800.

For the sequence ACGTACGGGATGTGGGAGGTTTGTTTTGACCACACC, the RUNX1 binding intensity came out at 1160.

For GGCAGCCGGCTTCCGGCTGTGGGTGGTGCGGGGGAC, the RUNX1 binding intensity is 1540.

Take CAGCAGAGGCGCGGATGTGGTTAAACGAGTGCCGTC: the RUNX1 binding intensity amounted to 3670.

As to GGCCCGGCCGGAAGAAGCCACCTCCCCCGCACGCGT, the RUNX1 binding intensity amounted to 1240.

In the case of TCGCTTCCGGTGTCGGTTACAGACTGTGGTTGCCAT, the RUNX1 binding intensity was 3330.

As for GCGGAGGGAAGCGGAAATACTTGCGGTGGGGGCGAC, the RUNX1 binding intensity turned out to be 2210.

Regarding CCCGGCCACTTCCGCCTATTGCGGGCGTCGGCTAGG, the RUNX1 binding intensity is 4310.

For the sequence AAACCCCAAACAGGAAGTGGTAAAGCAACCTGCATC, the RUNX1 binding intensity came to 7980.

For the sequence GATACCTAGAAGCCAGGAAACCGCGAGCTGCAGTCC, the RUNX1 binding intensity came to 1380.

Consider CCCTCATCTTCCTGCTTCAGGCAGCTGTGGTTTACC, for which the RUNX1 binding intensity came to 1660.

On to GAAGCTCCCCAAACAGGATGTGGTTAGGGAGAGGGG, for which the RUNX1 binding intensity was 4090.

For AGGAGAAGGAAGAGGATGTTGAGGTTGGGGGAAACC, the RUNX1 binding intensity was found to be 882.

Take CAGAAAGAGGAAATGATGCGAGTCCACACCGCAGGC: the RUNX1 binding intensity is 1170.

Take AGAATCGCATCAGGATGTGGTGAGGGAGCACATTTG: the RUNX1 binding intensity turned out to be 969.

Turning to TTTCCTCGGATTCCCGGATGTGGGTGAGTTCATTTG, the RUNX1 binding intensity worked out at 2000.

For ACTCCAGAGGAAGTGGCAAGACGAGCGCGGTAACGG, the RUNX1 binding intensity came out at 1330.

Turning to TGCGCCGGGAGGAAGGGCTCCAAAACCACAGGGCGG, the RUNX1 binding intensity came out at 927.

CACTTCCCCCAGCCTCTCTTTTTAATACCACAATAG: the RUNX1 binding intensity came to 3290.

For the sequence TGCAGTCTCAACTTCCTGCGGTCAAGTGATCCTTCA, the RUNX1 binding intensity stood at 6540.

TTCTTCCGGCAACTGCTGCTGAGGCTGCGGTGGCGG: the RUNX1 binding intensity turned out to be 2050.

In the case of GCAGAACCAGAAACAGGATGTGGGTTCCCCTTTAAG, the RUNX1 binding intensity was determined as 4550.

CTGAAGAGGAAATGTATTCCTCATGTTGTGGTTGGC: the RUNX1 binding intensity came out at 878.

For the sequence CCCTCAGCGGAAGTGGAAGCTGTGGTTTCCAAAGGC, the RUNX1 binding intensity worked out at 3570.

Take CAGCGGCCGTCGCGGGAAGTGCGGTCGCCGCGGCCA: the RUNX1 binding intensity was 966.

For the sequence CATCCAGGACGGAAACAGCATCCCCACCGCGGGAGC, the RUNX1 binding intensity worked out at 1080.

With GTAAGTAGGCCAGGAAGTGGTCACTGCAGCATGTGA, the RUNX1 binding intensity amounted to 1440.

As to TGCTTCCCGTCCGTGTCGCGGCCCTGCGGTTGGCGG, the RUNX1 binding intensity came out at 3310.
